# Biological target: T1, Rbm38-FF (Mus musculus, UniProt Q62176 1-237)
# T1 sequence: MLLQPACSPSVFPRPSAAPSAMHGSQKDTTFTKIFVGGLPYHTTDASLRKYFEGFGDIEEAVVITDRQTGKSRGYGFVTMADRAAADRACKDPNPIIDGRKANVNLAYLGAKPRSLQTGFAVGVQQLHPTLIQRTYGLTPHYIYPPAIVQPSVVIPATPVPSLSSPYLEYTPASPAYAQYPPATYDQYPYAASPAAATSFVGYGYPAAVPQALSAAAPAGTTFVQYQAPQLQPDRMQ
# Test: SELEX-Seq; 16 mM HEPES pH 7.9, 150 mM KCl, 2 mM MgCl2, 60 uM EDTA, 1 mM DTT, 6% glycerol, 0.01 ug/uL heparin, 0.15 mM PMSF, 0.2 U/uL SUPERase-In, room temperature, 30 min; high values mean tight binding
# Conditions: protein: recombinant; tags: C-terminal 2xFLAG with TEV remnant (SBP removed by TEV cleavage); ssRNA
row,Sequence,binding signal
1,AUGUGUG,0.00771 fraction of reads
2,GUGUGUG,0.016 fraction of reads
3,GUGUGGU,0.00929 fraction of reads
4,UGUGUGG,0.00894 fraction of reads
5,UGUGUUU,0.00792 fraction of reads
6,UGGUGUG,0.00917 fraction of reads
7,GUGUUGU,0.00863 fraction of reads
8,GUGCGUG,0.0063 fraction of reads
9,GGUGUGU,0.0109 fraction of reads
10,UGUGUGU,0.0159 fraction of reads
11,UGCGUGU,0.00637 fraction of reads
12,GUGUGGG,0.00755 fraction of reads
13,UGUGUUG,0.00826 fraction of reads
14,GGGUGUG,0.0067 fraction of reads
15,GGUGUGG,0.00694 fraction of reads
16,CAGUGUG,0.00615 fraction of reads
17,GUUGUGU,0.00961 fraction of reads
18,CGUGUGU,0.01 fraction of reads

row,Sequence,binding signal
1,GUUUGUG,0.00579 fraction of reads
2,GCGUGUG,0.00853 fraction of reads
3,UUGUGUU,0.00601 fraction of reads
4,AGUGUGU,0.0103 fraction of reads
5,GAGUGUG,0.00663 fraction of reads
6,GUGUUUG,0.00702 fraction of reads
7,UGUGGUG,0.00628 fraction of reads
8,GUGGUGU,0.00782 fraction of reads
9,CGGUGUG,0.00653 fraction of reads
10,GUGUGUC,0.00739 fraction of reads
11,UGUGUGC,0.00732 fraction of reads
12,GUGUGUU,0.0136 fraction of reads
13,UUGUGUG,0.00989 fraction of reads
14,GUGUGCG,0.00564 fraction of reads
15,UGUUGUG,0.00859 fraction of reads
16,GUGUGUA,0.00612 fraction of reads
17,UUUGUGU,0.00629 fraction of reads
18,GGCGUGU,0.00692 fraction of reads
